Sm TGR block: qHTS Assay for the Inhibitors of Schistosoma Mansoni Peroxiredoxins. purified TGR, DTNB reduction, TNB absorbance 405 nm. Schistosoma mansoni thioredoxin glutathione reductase (TGR), Q962Y6. Potency, µM (highest dose often 114 µM), for inactives: at the top dose activity change, negative = inhibition, hits mostly inhibitors. 360,000 tested, 3% active; also: potency is read from the fitted curve at half-maximal effect; % is scaled to controls: 0 for no effect and ±100 for the full control effect; nearly all actives have a fitted effect of over 60% in size
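TGR 20 nM + NADPH 100 uM (dispensed conc.), cpd preinc 15 min RT; start with NADPH (500 uM addition) then DTNB (15 mM addition). Kinetic TNB absorbance, 405 nm filter. Four-parameter Hill fit across titration.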
Cycloheximide cs: Cycloheximide Counterscreen for Small Molecule Inhibitors of Shiga Toxin; cell reporter, cycloheximide protein synthesis inhibition counterscreen; max response, %; 300,000 tested, 12% active; in the data active = max response mostly above about 13%, no sharp cut-off; inactive = mostly below about 14%; also: read at 38.3 µM for the half of the compounds with a filed dose; 0% is about no effect
Tb PYK inh: qHTS of Trypanosoma Brucei Inhibitors; pyruvate kinase (Trypanosoma brucei), Q57TT1; TbPYK enzyme, Kinase-Glo Plus ATP luminescence, 45 min; Potency, µM (titrated, usually from 76.8 µM), for inactives: at the highest dose activity, negative = inhibition, most hits filed as inhibitors; 410,000 tested, 0.12% active; also: potency is read from the fitted curve at half-maximal effect; % is scaled to controls: 0 for no effect and ±100 for the full control effect; nearly all actives have a fitted effect of over 50% in size
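ADP (130 uM final) triggers the TbPYK reaction after compound addition; incubation is 45 min at room temperature. Kinase-Glo Plus is then added and luminescence imaged. Normalized data are fitted to concentration-effect curves.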
Shiga toxin inh: A qHTS for Small Molecule Inhibitors of Shiga Toxin | Vero cells, Shiga toxin protein synthesis inhibition reporter | 290,000 tested, 9.2% active | inhibition, % at 38.7 µM; in the data active = inhibition mostly above about 28%, no sharp cut-off; inactive = mostly below about 43%; also: 0% is about no effect
FBPA Giardia inh: qHTS Assay for Inhibitors of Fructose-1,6-bisphosphate Aldolase from Giardia Lamblia; A8B2U2; purified Giardia FBPA; Potency, µM (top dose mostly 59.6 µM), for inactives: at the top dose activity, negative = inhibition, actives largely listed as inhibitors; 290,000 tested, 0.71% active; AID 2451, 2010; also: potency is read from the fitted curve at half-maximal effect; % is scaled to controls: 0 for no effect and ±100 for the full control effect; nearly all actives have a fitted effect of over 55% in size
Target sequence (A8B2U2 whole entry, looked up): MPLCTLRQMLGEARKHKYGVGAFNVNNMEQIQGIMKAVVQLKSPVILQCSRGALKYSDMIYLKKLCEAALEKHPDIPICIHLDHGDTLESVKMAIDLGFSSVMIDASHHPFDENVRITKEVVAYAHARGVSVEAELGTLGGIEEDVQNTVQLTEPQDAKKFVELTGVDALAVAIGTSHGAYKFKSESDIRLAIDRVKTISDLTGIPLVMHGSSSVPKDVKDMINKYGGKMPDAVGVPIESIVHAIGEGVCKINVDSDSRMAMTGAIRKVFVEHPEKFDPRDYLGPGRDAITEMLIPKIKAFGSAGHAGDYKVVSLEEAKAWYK
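Giardia FBPA (40 nM reagent) was preincubated 10 min at RT with compound (up to 57.5 uM final), then substrate plus GAPDH/TPI/NAD/arsenate coupling system with diaphorase/resazurin was added; resorufin fluorescence (525/598 nm) was read after 20 min.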
LmPK inhibitor: qHTS Assay for Inhibitors of Leishmania Mexicana Pyruvate Kinase (LmPK). Q27686. AID 1721, 2009. Potency, µM (titrated, usually from 57.5 µM), without a hit: at the top dose activity change, negative = inhibition, most hits filed as inhibitors. 290,000 tested, 0.37% active. purified LmPK, Kinase-Glo ATP luminescence, 1 h; also: potency is read from the fitted curve at half-maximal effect; % is scaled to controls: 0 for no effect and ±100 for the full control effect
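Pyruvate kinase activity monitored as ATP production (luciferase luminescence). Conditions: 0.1 nM enzyme, 0.5 mM PEP, 0.1 mM ADP, 1 h, RT; normalized against uninhibited and no-enzyme wells.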
Active calls of the source: *; [ ] = another dose, or the depositor's remark. This is one part of a sample in which hits are shown more often than they occur. Unless noted, calls follow the shape of the dose curve; as a rule, active = well fitted curve in the direction sought with a large enough effect; inconclusive = small, poorly fitted or top-dose-only effect, or another doubt; inactive = no such curve, though single readings can be large; an effect the other way counts as inactive or inconclusive.

`COc1cc(OC)c2c(c1)OC1Cc3cc(OC)c(OC)cc3C2O1` (stereo not drawn) gave FBPA Giardia inh 8%[12.9 µM] and LmPK inhibitor 2%[11.5 µM].
For Cc1sc2c(c1C)CN(C1CC(C)(C)NC(C)(C)C1)CN2C(=O)c1ccco1 the results were Sm TGR block 25µM*, Cycloheximide cs 23*, Shiga toxin inh 44*, FBPA Giardia inh 0% and LmPK inhibitor -4%.
For COc1ccc(NC(=O)N2CCc3nc(COc4ccccc4)c4c(c3C2)CO[C@@H](C)C4)cc1 the results were FBPA Giardia inh 0%[12.9 µM] and LmPK inhibitor -4%[11.5 µM].
`O=c1c2ccccc2sn1-c1ccc(Cl)cc1` gave Tb PYK inh 32µM*.
Screening O=C(CSc1nnc2[nH]c(=O)cc(-c3ccccc3)n12)Nc1ccc(OC(F)(F)F)cc1 returned Sm TGR block 2% and Tb PYK inh -5%.
Screening COc1ccc(-c2nc3ccccn3c2NCc2ccc3c(c2)OCO3)cc1 returned Sm TGR block -22%, Cycloheximide cs 22*, Tb PYK inh -3%, Shiga toxin inh 49*, FBPA Giardia inh 0% and LmPK inhibitor -22%.
COc1ccc(-c2csc(C(O)c3ccc(F)c(OC)c3)n2)cc1 (stereo not drawn) was read as Tb PYK inh -5%.
For c1ccc(N=Nc2ccccc2)cc1 the results were FBPA Giardia inh 3%.
`Oc1ccccc1CNc1nccs1` gave Sm TGR block -28%, Cycloheximide cs -2, Tb PYK inh 2%, Shiga toxin inh 18, FBPA Giardia inh 3% and LmPK inhibitor -4%.
Screening CCNC(=O)NC(=O)COC(=O)c1cccc(S(=O)(=O)N2CC3(C)CC2CC(C)(C)C3)c1 (stereo not drawn) returned Sm TGR block -13% and Tb PYK inh 17%.
For CCn1c(NCc2ccccc2Cl)nc2ccccc21 the results were Sm TGR block -1%, Cycloheximide cs 29, Tb PYK inh -7%, Shiga toxin inh 24*, FBPA Giardia inh 9% and LmPK inhibitor 1%.
Screening c1ccc2c(SCc3cn4cccnc4n3)ncnc2c1 returned Sm TGR block 3%, Cycloheximide cs 8, Tb PYK inh 3%, Shiga toxin inh 13, FBPA Giardia inh inconclusive and LmPK inhibitor -4%.
`Cc1c(OCC(=O)Nc2cccnc2)ccc2c3c(c(=O)oc12)CCC3` gave Sm TGR block -1%, Cycloheximide cs 20*, Tb PYK inh -10%, Shiga toxin inh 23 and LmPK inhibitor -10%.
`Cc1ccccc1Nc1nc(N)nc(COC(=O)c2ccco2)n1` gave Tb PYK inh -10%.
CCN(CC)c1ccc(/C=N/NC(=O)c2ccc(O)cc2)cc1 was read as Cycloheximide cs 49*, Shiga toxin inh 116* and FBPA Giardia inh -7%.
For O=C(NNC(=O)c1ccccc1[N+](=O)[O-])Nc1ccc(Cl)cc1 the results were Sm TGR block 1%, Cycloheximide cs 14, Tb PYK inh 0%, Shiga toxin inh 35, FBPA Giardia inh -1% and LmPK inhibitor 0%.
NCCCn1cnc2ccccc21 was read as Sm TGR block 35µM*, Cycloheximide cs -7, Tb PYK inh -2%, Shiga toxin inh -3, FBPA Giardia inh -1% and LmPK inhibitor 1%.
Screening CC(C)c1ccc(NC(=O)CSC2=Nc3ccccc3C3=NC(CC(=O)NCc4ccc(F)cc4)C(=O)N23)cc1 (stereo not drawn) returned Sm TGR block -6% and Tb PYK inh 4%.
For C=CCNCCCOc1ccc(C)cc1Br the results were Sm TGR block -7%, Cycloheximide cs 27*, Tb PYK inh 4%, Shiga toxin inh 65*, FBPA Giardia inh -9% and LmPK inhibitor -3%.
Nn1c(SCC(=O)NC2CCCC2)nnc1C(F)(F)F was read as Tb PYK inh -1%.
`O=c1oc(-c2ccccc2)nc2sc3c(c12)CCCC3` gave Sm TGR block -10%, Cycloheximide cs 41*, Tb PYK inh 0%, Shiga toxin inh 124*, FBPA Giardia inh 1% and LmPK inhibitor inconclusive.
OCC1=CC[N+]2(Cc3ccccc3)CCC(O)[C@@H]12 (stereo partly drawn) was read as FBPA Giardia inh 4%.
`Cc1ccccc1C(=O)Nc1nnc(SCc2cc(=O)n3ccccc3n2)s1` gave Sm TGR block 6% and Tb PYK inh -2%.
For Fc1ccccc1Cc1noc(CN2CCC(OCc3cccnc3)CC2)n1 the results were Sm TGR block -5%, Cycloheximide cs 22*, Tb PYK inh 2%, Shiga toxin inh 59*, FBPA Giardia inh 0% and LmPK inhibitor 2%.
For C=CCC(Nc1ccccc1)C12C=CC(O1)C(C(=O)OC)=C2C(=O)OC (stereo not drawn) the results were Sm TGR block 6.3µM*, Cycloheximide cs -3, Tb PYK inh -14%, Shiga toxin inh 3, FBPA Giardia inh -3% and LmPK inhibitor 2%.
`Cc1c(Cl)cccc1NC(=S)Nc1ccc(S(=O)(=O)Nc2ncccn2)cc1` gave Tb PYK inh -8%.
Cc1ccc(C(=O)N[C@@H](C)CN2C3=NC[C@@H](Cc4ccccc4)N3C[C@H]2Cc2ccc(O)cc2)cc1Br was read as Sm TGR block 50µM*, Cycloheximide cs -2, Tb PYK inh -17%, Shiga toxin inh -5, FBPA Giardia inh 1% and LmPK inhibitor -2%.
Cc1cccc(C)c1N(CCCc1cccnc1)C(=O)[C@@H](C)N was read as Tb PYK inh -4%.
`CN(C(=O)COC(=O)c1cc2c(s1)CCCCC2)C1CCS(=O)(=O)C1` (stereo not drawn) gave Sm TGR block 5%, Cycloheximide cs -2, Tb PYK inh -1%, Shiga toxin inh 2 and LmPK inhibitor -4%.
S=c1[nH]nc(-c2cc(-c3ccco3)[nH]n2)n1-c1ccccc1 was read as Sm TGR block -15%, Cycloheximide cs -6, Tb PYK inh inconclusive, Shiga toxin inh -11, FBPA Giardia inh -9% and LmPK inhibitor 13µM*.
Screening CC1(C)CC2CC(C)(CN2S(=O)(=O)c2cccc(C(=O)OCC(=O)NC(N)=O)c2)C1 (stereo not drawn) returned Sm TGR block 16µM* and Tb PYK inh -6%.
